Experimental data: PubChem BioAssay (NCATS)
Results filed as inconclusive are left out. The source made the active and inactive calls. Unless noted, calls follow the shape of the dose curve; as a rule, active = well fitted curve in the direction sought with a large enough effect; inconclusive = small, poorly fitted or top-dose-only effect, or another doubt; inactive = no such curve, though single readings can be large; an effect the other way counts as inactive or inconclusive.

Key:
[1] = qHTS profiling for inhibitors of Plasmodium falciparum (3D7) proliferation (AID 743322; call rule not given here;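 also: infected erythrocytes exposed to compound for 72 h before lysis; 100% = DMSO vehicle wells and 0% = 0.29 µM artemisinin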); details: P. falciparum 3D7 proliferation; at 28.7 µM (top of the series)
Outline: (§1)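 Erythrocytes infected with P. falciparum (0.3% parasitemia, 2.5% hematocrit) incubated with compounds 72 h at 37 C, 5% CO2. Lysis with saponin/Triton buffer containing SYBR Green I, overnight at room temperature in the dark; DNA fluorescence (485/535 nm) normalised to 0.29 uM artemisinin and DMSO.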

[2] = qHTS profiling for inhibitors of Plasmodium falciparum (DD2) proliferation (AID 743323; call rule not given here); details: lower = more inhibition; at 28.7 µM (top of the series)
Outline: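 Parasite proliferation measured via DNA-dye fluorescence, as uninfected erythrocytes lack DNA. Cultures at 0.3% parasitemia and 2.5% hematocrit incubated 72 h with compound; signal scaled between vehicle and 0.29 uM artemisinin wells.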

[3] = qHTS profiling for inhibitors of Plasmodium falciparum (HB3) proliferation (AID 743324); details: Plasmodium falciparum HB3 blood-stage proliferation; at 28.7 µM (top of the series);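 also: 100% = DMSO vehicle wells and 0% = artemisinin-treated control wells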
Outline: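 P. falciparum HB3 grown in erythrocytes (0.3% parasitemia, 2.5% hematocrit final) with compound for 72 h at 37 C, 5% CO2. Parasite DNA detected by SYBR Green after saponin/triton lysis overnight; normalized to 0.29 uM artemisinin and DMSO.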

[4] = qHTS profiling of the MIPE4 collection as inhibitors of Plasmodium falciparum (3D7) proliferation (AID 743344; call rule not given here;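 also: scaled between DMSO vehicle wells and 0.29 µM artemisinin as full inhibition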); details: P. falciparum 3D7 in erythrocytes, SYBR Green DNA fluorescence, 72 h; at 28.5 µM (top of the series) unless noted
Outline: as §1

[5] = qHTS profiling of the MIPE4 collection as inhibitors of Plasmodium falciparum (HB3) proliferation (AID 743347; call rule not given here;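 also: plate controls were DMSO vehicle wells for no effect and artemisinin wells for full effect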); details: P. falciparum HB3 in erythrocytes, SYBR Green DNA, 72 h; at 28.5 µM (top of the series) unless noted
Outline: as §1

[6] = High-throughput drug toxicity screening in the BPDCN cell line Gen2.2 (AID 1224824; call rule not given here); details: Gen2.2 BPDCN cells; at 45.8 µM (top of the series) unless noted
Outline: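 Gen2.2 cells (500/well) in phenol red-free RPMI with 10% FBS were exposed to compounds for 48 h at 37 °C, 5% CO2. Viability was read by CellTiter-Glo luminescence and normalized to DMSO (100%) and 9.2 uM bortezomib (0%).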

[7] = High-throughput drug toxicity screening in the BPDCN cell line Cal-1 (AID 1224825; call rule not given here); details: Cal-1 BPDCN cell viability, qHTS; at 45.8 µM (top of the series) unless noted
Outline: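 Exponentially growing Cal-1 cells, 500 per well in phenol red-free RPMI with 10% FBS, were exposed to compounds for 48 h at 37 °C, 5% CO2. Viability was read by CellTiter-Glo luminescence and normalised to DMSO (100%) and 9.2 uM bortezomib (0%).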

[8] = qHTS assay for measurement of the activity of small molecule inhibitors on Zika virus induced Caspase-3 activity in human iPSC derived neural progenitor cells (hNPCs) (AID 1224857); also: % of control where 0% means no effect; nearly all actives have a fitted effect of over 65% in size
Outline: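 After overnight (16–20 h) culture at 350 cells/well, hNPCs get compound, then ZIKV 2 FFU/cell one hour later. Six hours on, Caspase-Glo 3/7 is added and luminescence measured.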

[9] = qHTS assay for measurement of the activity of small molecule inhibitors on Zika virus induced Caspase-3 activity in human astrocytoma cells (AID 1224859);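 also: plate controls were ZIKV-infected untreated cells for no effect and uninfected cells for full effect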
Outline: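 Inhibition of Zika-induced caspase-3/7 activity: SNB-19 cells, 1 h compound pretreatment, ZIKV 2 FFU/cell for 6 h at 37 C, Caspase-Glo luminescence read-out.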

[10] = qHTS Screen of the MIPE 4.0 Collection Against Ewings Sarcoma (RDES) (AID 1259252); also: nearly all actives have a fitted effect of over 35% in size; also: potency is read from the fitted curve at half-maximal effect
Outline: (§2)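 Measured: ATP luminescence (CellTiter-Glo) 10 min after reagent addition, following 48 h drug treatment. Relative luciferase units converted to percent activity, with no-cell wells as full and DMSO wells as zero inhibition.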

[11] = qHTS Screen of the MIPE 4.0 Collection Against Ewings Sarcoma (TC71) (AID 1259253); also: nearly all actives have a fitted effect of over 40% in size; also: potency is read from the fitted curve at half-maximal effect
Outline: as §2

[12] = qHTS Screen of the MIPE 4.0 Collection Against Ewings Sarcoma (EW8) (AID 1259255); also: nearly all actives have a fitted effect of over 35% in size; also: potency is read from the fitted curve at half-maximal effect;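 as to viability: 100% = DMSO-treated cells and 0% = medium-only wells without cells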
Outline: as §2

[13] = qHTS Screen of the MIPE 4.0 Collection Against Ewings Sarcoma (TC32) (AID 1259256); also: nearly all actives have a fitted effect of over 45% in size; also: potency is read from the fitted curve at half-maximal effect
Outline: as §2

[14] = Identifying Small Molecule Inhibitors of Pancreatic Cancer Stem Cells (A2780, Spheroid) (AID 1259357); details: Potency: A2780 spheroid viability;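 also: compound exposure lasted 48 h before the ATP luminescence read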; also: potency is read from the fitted curve at half-maximal effect
Outline: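 Monolayer and spheroid cultures are compared. Spheroids form over 14 days in stem cell medium on hydrogel-coated low-attachment plates, then are exposed to compound for 48 h before CellTiter-Glo luminescence.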

[15] = Identifying Small Molecule Inhibitors of Pancreatic Cancer Stem Cells (SN12C, Adherent) (AID 1259358);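 also: cell survival measured after 48 h of compound exposure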; also: potency is read from the fitted curve at half-maximal effect
Outline: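 After a 4 h attachment period, compounds were pinned into wells and cultures held 48 h under standard incubator conditions. Viability was then measured as CellTiter-Glo luminescence following 10 min at room temperature.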

[16] = qHTS profiling of the MIPE4 collection as inhibitors of Plasmodium falciparum (DD2) proliferation (Rep 2) (AID 743346; call rule not given here); details: P. falciparum Dd2 in erythrocytes, SYBR Green DNA, 72 h; at 28.5 µM (top of the series) unless noted
Outline: as §1

[17] = qHTS assay to identify small molecule inhibitors of chordoma cells - UCH-1 (AID 1259355); also: % is scaled to controls: 0 for no effect and ±100 for the full control effect; nearly all actives have a fitted effect of over 55% in size
Outline: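 Luminescent ATP read-out (CellTiter-Glo, 30min at room temperature) measured viability of UCH-1 cells exposed for 48hr to test drugs at 15 concentrations, co-dosed with a five-agent combination of auranofin, camptothecin, doxorubicin, rubitecan and topotecan.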

[18] = qHTS assay to identify small molecule inhibitors of chordoma cells - UCH-2 (AID 1259356); also: % is scaled to controls: 0 for no effect and ±100 for the full control effect
[19] = qHTS profiling of the MIPE4 collection as inhibitors of Plasmodium falciparum (DD2) proliferation (AID 743345; call rule not given here); details: P. falciparum Dd2 in erythrocytes, SYBR Green DNA, 72 h; at 28.5 µM (top of the series) unless noted
Outline: as §1

[20] = Identifying Small Molecule Inhibitors of Pancreatic Cancer Stem Cells (Panc1, Spheroid) (AID 1259359);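 also: potency is read from the fitted curve at half-maximal effect; compound exposure lasted 48 h before reading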
Outline: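 Adherent (2D) versus sphere (3D) formats; spheres generated 14 d in SCM beforehand. Compound transferred by pin tool after 4 h, 48 h incubation, CellTiter-Glo endpoint.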

Row | Structure (SMILES) | remaining parasite growth % (stronger effect = lower value) [1] | activity, percent of control [2] | remaining proliferation (% of control), lower = more inhibition [3] | parasite growth, % of DMSO control [4] | growth, % of control [5] | cell viability, % of control (lower = more cytotoxic) [6] | viability (% of control) [7] | Potency [8] | Potency [9] | Potency [10] | Potency [11] | Potency [12] | Potency [13] | Potency [14] | Potency [15] | parasite growth, % of control (lower = inhibition) [16] | Potency [17] | outcome [18] | parasite growth remaining, % of DMSO control (lower = more inhibition) [19] | Potency [20]
1 | Nc1ccc(C(=O)c2cc3c(ccc4ccccc43)[nH]2)cc1 | 114% | 98.8% | 99.1% | 292% | 409% | 66.8% | 8.09% | inactive | inactive | 2.64 µM (active) | 3.32 µM (active) | 1.87 µM (active) | 1.87 µM (active) | 2.09 µM (active) | inactive | – | – | – | – | –
2 | Nc1ccc(S(=O)(=O)Nc2ncccn2)cc1 | – | – | – | 92.1% | 63.8% | 115% | 103% | inactive | inactive | inactive | inactive | inactive | inactive | – | – | 69.1% | inactive | inactive | – | –
3 | CC(C)(C)NC(=O)[C@H]1CN(Cc2cccnc2)CCN1C[C@@H](O)C[C@@H](Cc1ccccc1)C(=O)N[C@H]1c2ccccc2C[C@H]1O | – | – | – | 19.6% | 7.39% | 129% | 85.6% | inactive | inactive | 1.05 µM (active) | 1.18 µM (active) | 4.18 µM (active) | 1.32 µM (active) | – | – | – | inactive | inactive | 42.6% | –
4 | Cn1cc(-c2[nH]c3cc(NC(=O)[C@H](N)C4CCCCC4)cc4c3c2C=NNC4=O)cn1 | -2.18% | -0.309% | -1.93% | 3.34% | 2.91% | 28.9% | 4.56% | inactive | inactive | 0.833 µM (active) | 0.59 µM (active) | 0.372 µM (active) | 0.372 µM (active) | – | 14.8 µM (active) | 4.04% | – | – | 5.92% | –
5 | c1ccc2c(CCNc3ccc(Nc4ccncc4)cc3)c[nH]c2c1 | 1.57% | 6.37% | -0.777% | 11.1% | 5.7% | 5.37% | 3.61% | inactive | inactive | 16.6 µM (active) | 14.8 µM (active) | 5.26 µM (active) | 5.26 µM (active) | inactive | 18.7 µM (active) | 6.39% | – | – | 10.6% | –
6 | COc1cc2ncnc(Nc3ccc(F)c(Cl)c3)c2cc1NC(=O)C=CCN1CCCCC1 | -0.218% | 0.401% | 0.28% | 9.04% | 6.53% | 10% | 3.6% | inactive | inactive | 16.6 µM (active) | 2.09 µM (active) | 4.69 µM (active) | 2.96 µM (active) | – | 20.9 µM (active) | 11% | – | – | 8.26% | 23.5 µM (active)
7 | CN(c1ncccc1CNc1nc(Nc2ccc3c(c2)CC(=O)N3)ncc1C(F)(F)F)S(C)(=O)=O | 12.7% | 9.35% | 5.89% | – | 10.4% | 12.1% | 4.76% | inactive | inactive | 11.8 µM (active) | 5.9 µM (active) | 8.33 µM (active) | 10.5 µM (active) | 5.26 µM (active) | – | 30.9% | – | – | – | –
8 | CCC1=C[C@@H]2CN(C1)Cc1c([nH]c3ccccc13)[C@@](C(=O)OC)(c1cc3c(cc1OC)N(C)[C@@H]1[C@@](O)(C(=O)OC)[C@H](OC(C)=O)[C@]4(CC)C=CCN5CC[C@]31[C@@H]54)C2 | – | – | – | 5.09% | 8.82% | 28.9% | 14.5% | inactive | inactive | 0.0148 µM (active) | 0.166 µM (active) | 0.0066 µM (active) | inactive | – | – | 20.6% | – | inactive | 7.41% | –
9 | CC(C)c1ccc(Cn2ccc3c4c(N)nc(NC5CC5)nc4ccc32)cc1 | -2.55% | -1.01% | -1.47% | 4.63% | 3.42% | 3.92% | 4.41% | inactive | inactive | 9.35 µM (active) | 1.05 µM (active) | 3.32 µM (active) | 1.32 µM (active) | 14.8 µM (active) | 7.43 µM (active) | 15.1% | – | – | – | 5.26 µM (active)
10 | CCCCCN(CCC12CC3CC(CC(C3)C1)C2)C(=O)NCCCc1ccncc1 | 7.44% | 32.6% | 7.47% | 6.26% | 6.74% | 111% | 94.4% | inactive | inactive | 16.6 µM (active) | 18.7 µM (active) | 18.7 µM (active) | 14.8 µM (active) | – | inactive | 13.6% | – | – | 11.7% | –
11 | Cc1nc2cnc3ccc(C#Cc4cccnc4)cc3c2n1-c1ccc(C(C)(C)C#N)cc1 | -1.11% | 0.126% | -0.656% | 4.38% | 3.51% | 3.34% | 16.6% | inactive | inactive | 0.132 µM (active) | 0.132 µM (active) | 0.118 µM (active) | 0.105 µM (active) | 1.87 µM (active) | 1.18 µM (active) | 13.9% | – | – | 7.19% | 18.7 µM (active)
12 | NC(=O)Nc1cc(-c2cccc(F)c2)sc1C(=O)N[C@H]1CCCNC1 | -0.937% | 5.1% | 0.699% | 7.3% | 6.42% | 7.53% | 4.12% | inactive | inactive | 0.935 µM (active) | 0.0935 µM (active) | 0.166 µM (active) | 0.0833 µM (active) | 18.7 µM (active) | 8.33 µM (active) | 15.5% | – | – | 10.6% | –
